Reference: the supplement of paper PMC10849652
About 8,800 targets were measured; listed, in parts, are those with a hit and a random draw of the rest. About 0.5% of all pairs of compound and target were hits. Unmarked numbers belong to inactive results.

Tests used:
Assay in all cases: log2 fold change, soluble protein after heating vs DMSO (PISA); higher = thermal stabilisation; K562 lysate, 10 uM; active = over 0.2 and 3.5 SD of the protein, either way, in both replicates (recomputed)
alvocidib = compound: CN1CC[C@H](c2c(O)cc(O)c3c(=O)cc(-c4ccccc4Cl)oc23)[C@H](O)C1 [alvocidib]
Summary of the method: (§1)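 A 30 min treatment with 10 μM compound was applied to crude K562 extract at 1 mg/mL protein in PBS pH 7.4 with 1 mM MgCl2. Heating for 3 min spanned 48°C-58°C, after which aliquots were pooled, adjusted to 0.5% NP-40 at 4°C and spun at 21,000xg for 90 min. TMTpro 16plex LC-MS/MS of the supernatant, with channel sums equalised, gave values recorded as log-two fold change in thermal stability against solvent controls, from duplicates.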

Tubastatin A = compound: CN1CCc2c(c3ccccc3n2Cc2ccc(C(=O)NO)cc2)C1 [Tubastatin A]
Summary of the method: as §1

[1] = compound: CNC(=O)C1=CC=CC=C1NC2=NC(=NC=C2Cl)NC3=C(C=C(C=C3)N4CCOCC4)OC
Summary of the method: as §1

defactinib = compound: CNC(=O)c1ccc(Nc2ncc(C(F)(F)F)c(NCc3nccnc3N(C)S(C)(=O)=O)n2)cc1 [defactinib]
Summary of the method: as §1

[2] = compound: CNc1nc(-c2ccc3c(N)n[nH]c3c2)cc(N2C[C@@H](C(=O)NC3CCCCC3)CC[C@H]2C)n1
Summary of the method: as §1

encorafenib = compound: COC(=O)N[C@@H](C)CNc1nccc(-c2cn(C(C)C)nc2-c2cc(Cl)cc(NS(C)(=O)=O)c2F)n1 [encorafenib]
Summary of the method: as §1

[3] = compound: COC(=O)[C@H](CCSC)NC(=O)C1=C(C=C(C=C1)NC[C@H](CS)N)C2=CC=CC=C2
Summary of the method: as §1

alisertib = compound: COc1cc(Nc2ncc3c(n2)-c2ccc(Cl)cc2C(c2c(F)cccc2OC)=NC3)ccc1C(=O)O [alisertib]
Summary of the method: as §1

[4] = compound: COc1cc2nc(-c3cc(F)ccc3O)nc(N[C@@H]3CNC[C@H]3C(C)(C)O)c2cc1OC
Summary of the method: as §1

gefitinib = compound: COc1cc2ncnc(Nc3ccc(F)c(Cl)c3)c2cc1OCCCN1CCOCC1 [gefitinib]
Summary of the method: as §1

lapatinib = compound: CS(=O)(=O)CCNCc1ccc(-c2ccc3ncnc(Nc4ccc(OCc5cccc(F)c5)c(Cl)c4)c3c2)o1 [lapatinib]
Summary of the method: as §1

pictilisib = compound: CS(=O)(=O)N1CCN(Cc2cc3nc(-c4cccc5[nH]ncc45)nc(N4CCOCC4)c3s2)CC1 [pictilisib]
Summary of the method: as §1

crizotinib = compound: C[C@@H](Oc1cc(-c2cnn(C3CCNCC3)c2)cnc1N)c1c(Cl)ccc(F)c1Cl [crizotinib]
Summary of the method: as §1

[5] = compound: C[C@H](C1=CC=C(C=C1)C(=O)NC2=C3C=CNC3=NC=C2)N
Summary of the method: as §1

duvelisib = compound: C[C@H](Nc1ncnc2nc[nH]c12)c1cc2cccc(Cl)c2c(=O)n1-c1ccccc1 [duvelisib]
Summary of the method: as §1

gandotinib = compound: Cc1cc(Nc2cc(CN3CCOCC3)c3nc(C)c(Cc4ccc(Cl)cc4F)n3n2)n[nH]1 [gandotinib]
Summary of the method: as §1

tozasertib = compound: Cc1cc(Nc2cc(N3CCN(C)CC3)nc(Sc3ccc(NC(=O)C4CC4)cc3)n2)n[nH]1 [tozasertib]
Summary of the method: as §1

doramapimod = compound: Cc1ccc(-n2nc(C(C)(C)C)cc2NC(=O)Nc2ccc(OCCN3CCOCC3)c3ccccc23)cc1 [doramapimod]
Summary of the method: as §1

bafetinib = compound: Cc1ccc(NC(=O)c2ccc(CN3CC[C@H](N(C)C)C3)c(C(F)(F)F)c2)cc1Nc1nccc(-c2cncnc2)n1 [bafetinib]
Summary of the method: as §1

[6] = compound: Cc1cccc(CC(=O)N2CCc3c2ccc(-c2cn(C)c4ncnc(N)c24)c3F)n1
Summary of the method: as §1

UniProt Q96BM9, sequence (Q96BM9 whole entry, looked up): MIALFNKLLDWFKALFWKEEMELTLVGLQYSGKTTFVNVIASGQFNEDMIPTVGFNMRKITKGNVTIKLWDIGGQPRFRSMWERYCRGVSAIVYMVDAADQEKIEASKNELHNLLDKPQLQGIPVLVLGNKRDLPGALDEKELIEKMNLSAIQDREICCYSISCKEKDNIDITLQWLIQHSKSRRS
UniProt Q02252, sequence (Q02252 whole entry, looked up): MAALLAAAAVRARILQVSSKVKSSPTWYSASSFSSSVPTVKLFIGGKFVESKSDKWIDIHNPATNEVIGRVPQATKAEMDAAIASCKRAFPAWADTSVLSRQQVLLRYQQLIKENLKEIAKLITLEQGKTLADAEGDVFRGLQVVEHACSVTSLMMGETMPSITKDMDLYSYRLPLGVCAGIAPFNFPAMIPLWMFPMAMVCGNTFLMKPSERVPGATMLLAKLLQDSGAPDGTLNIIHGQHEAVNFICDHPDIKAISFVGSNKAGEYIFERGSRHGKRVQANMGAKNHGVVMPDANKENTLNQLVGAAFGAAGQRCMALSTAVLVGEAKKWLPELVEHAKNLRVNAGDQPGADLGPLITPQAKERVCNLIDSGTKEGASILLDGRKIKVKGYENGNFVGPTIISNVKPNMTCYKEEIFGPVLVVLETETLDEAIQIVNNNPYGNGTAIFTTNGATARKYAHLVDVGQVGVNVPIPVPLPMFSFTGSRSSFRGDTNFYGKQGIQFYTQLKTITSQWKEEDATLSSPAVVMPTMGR
UniProt P04083, sequence (P04083 whole entry, looked up): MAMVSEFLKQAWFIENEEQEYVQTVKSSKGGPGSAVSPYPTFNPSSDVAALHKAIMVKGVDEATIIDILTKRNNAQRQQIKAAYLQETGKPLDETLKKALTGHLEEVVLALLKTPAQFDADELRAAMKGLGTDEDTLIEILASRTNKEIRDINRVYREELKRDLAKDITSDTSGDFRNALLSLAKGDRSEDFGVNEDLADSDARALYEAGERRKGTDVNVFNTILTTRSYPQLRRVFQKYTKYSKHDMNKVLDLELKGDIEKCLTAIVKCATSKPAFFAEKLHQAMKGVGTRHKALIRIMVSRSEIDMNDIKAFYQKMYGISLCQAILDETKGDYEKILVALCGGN
UniProt P07311, sequence (P07311 whole entry, looked up): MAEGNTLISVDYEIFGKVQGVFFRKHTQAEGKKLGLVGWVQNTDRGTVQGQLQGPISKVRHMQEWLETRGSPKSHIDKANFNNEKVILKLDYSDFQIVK
UniProt P08758, sequence (P08758 whole entry, looked up): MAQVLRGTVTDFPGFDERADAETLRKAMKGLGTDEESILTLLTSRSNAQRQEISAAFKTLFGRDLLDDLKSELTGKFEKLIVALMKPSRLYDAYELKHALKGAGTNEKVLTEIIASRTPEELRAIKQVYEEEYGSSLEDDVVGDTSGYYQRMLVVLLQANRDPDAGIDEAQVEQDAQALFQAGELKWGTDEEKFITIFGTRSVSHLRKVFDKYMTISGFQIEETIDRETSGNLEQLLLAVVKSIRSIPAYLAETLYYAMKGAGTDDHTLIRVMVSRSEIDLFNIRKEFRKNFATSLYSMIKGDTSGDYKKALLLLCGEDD
UniProt P35573, sequence (P35573 whole entry, looked up): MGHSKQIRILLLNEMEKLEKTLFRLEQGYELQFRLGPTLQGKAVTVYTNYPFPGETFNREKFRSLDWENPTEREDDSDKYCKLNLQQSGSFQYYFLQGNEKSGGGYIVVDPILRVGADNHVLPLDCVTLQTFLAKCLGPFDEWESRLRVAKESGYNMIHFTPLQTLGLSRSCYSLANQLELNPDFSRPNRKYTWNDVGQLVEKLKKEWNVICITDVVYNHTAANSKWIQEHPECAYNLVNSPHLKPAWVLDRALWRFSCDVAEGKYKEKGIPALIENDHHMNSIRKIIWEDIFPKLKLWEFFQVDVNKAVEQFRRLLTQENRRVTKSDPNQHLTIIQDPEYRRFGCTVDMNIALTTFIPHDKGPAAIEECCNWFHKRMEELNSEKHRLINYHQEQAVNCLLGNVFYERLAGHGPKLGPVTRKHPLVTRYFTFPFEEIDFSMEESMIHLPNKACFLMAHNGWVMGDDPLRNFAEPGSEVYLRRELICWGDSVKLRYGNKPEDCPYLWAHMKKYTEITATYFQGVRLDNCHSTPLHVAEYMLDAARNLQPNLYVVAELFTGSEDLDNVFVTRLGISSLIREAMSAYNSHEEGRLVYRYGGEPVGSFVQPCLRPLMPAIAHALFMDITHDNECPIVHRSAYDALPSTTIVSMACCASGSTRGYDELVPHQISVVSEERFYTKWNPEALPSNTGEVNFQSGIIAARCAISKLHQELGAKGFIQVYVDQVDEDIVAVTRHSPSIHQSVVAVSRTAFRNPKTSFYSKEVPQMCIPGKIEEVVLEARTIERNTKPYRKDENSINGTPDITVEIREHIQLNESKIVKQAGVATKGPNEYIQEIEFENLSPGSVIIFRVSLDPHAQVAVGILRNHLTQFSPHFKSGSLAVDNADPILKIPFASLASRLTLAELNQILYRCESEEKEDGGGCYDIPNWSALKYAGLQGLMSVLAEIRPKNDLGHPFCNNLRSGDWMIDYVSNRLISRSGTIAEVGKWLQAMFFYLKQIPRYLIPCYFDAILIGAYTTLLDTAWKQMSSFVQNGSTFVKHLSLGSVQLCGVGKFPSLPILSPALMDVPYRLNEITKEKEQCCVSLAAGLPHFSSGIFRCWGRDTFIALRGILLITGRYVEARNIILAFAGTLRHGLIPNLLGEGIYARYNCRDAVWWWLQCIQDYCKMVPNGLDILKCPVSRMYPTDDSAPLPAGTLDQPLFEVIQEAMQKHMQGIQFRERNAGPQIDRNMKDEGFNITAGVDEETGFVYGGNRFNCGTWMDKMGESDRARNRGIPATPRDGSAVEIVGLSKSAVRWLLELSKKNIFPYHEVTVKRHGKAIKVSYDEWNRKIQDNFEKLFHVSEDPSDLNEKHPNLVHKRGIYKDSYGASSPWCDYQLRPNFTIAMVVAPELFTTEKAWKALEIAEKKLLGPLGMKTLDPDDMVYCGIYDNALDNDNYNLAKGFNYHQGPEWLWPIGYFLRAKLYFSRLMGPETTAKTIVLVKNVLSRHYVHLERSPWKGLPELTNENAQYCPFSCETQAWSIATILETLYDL
UniProt Q9UHB7, sequence (Q9UHB7 whole entry, looked up): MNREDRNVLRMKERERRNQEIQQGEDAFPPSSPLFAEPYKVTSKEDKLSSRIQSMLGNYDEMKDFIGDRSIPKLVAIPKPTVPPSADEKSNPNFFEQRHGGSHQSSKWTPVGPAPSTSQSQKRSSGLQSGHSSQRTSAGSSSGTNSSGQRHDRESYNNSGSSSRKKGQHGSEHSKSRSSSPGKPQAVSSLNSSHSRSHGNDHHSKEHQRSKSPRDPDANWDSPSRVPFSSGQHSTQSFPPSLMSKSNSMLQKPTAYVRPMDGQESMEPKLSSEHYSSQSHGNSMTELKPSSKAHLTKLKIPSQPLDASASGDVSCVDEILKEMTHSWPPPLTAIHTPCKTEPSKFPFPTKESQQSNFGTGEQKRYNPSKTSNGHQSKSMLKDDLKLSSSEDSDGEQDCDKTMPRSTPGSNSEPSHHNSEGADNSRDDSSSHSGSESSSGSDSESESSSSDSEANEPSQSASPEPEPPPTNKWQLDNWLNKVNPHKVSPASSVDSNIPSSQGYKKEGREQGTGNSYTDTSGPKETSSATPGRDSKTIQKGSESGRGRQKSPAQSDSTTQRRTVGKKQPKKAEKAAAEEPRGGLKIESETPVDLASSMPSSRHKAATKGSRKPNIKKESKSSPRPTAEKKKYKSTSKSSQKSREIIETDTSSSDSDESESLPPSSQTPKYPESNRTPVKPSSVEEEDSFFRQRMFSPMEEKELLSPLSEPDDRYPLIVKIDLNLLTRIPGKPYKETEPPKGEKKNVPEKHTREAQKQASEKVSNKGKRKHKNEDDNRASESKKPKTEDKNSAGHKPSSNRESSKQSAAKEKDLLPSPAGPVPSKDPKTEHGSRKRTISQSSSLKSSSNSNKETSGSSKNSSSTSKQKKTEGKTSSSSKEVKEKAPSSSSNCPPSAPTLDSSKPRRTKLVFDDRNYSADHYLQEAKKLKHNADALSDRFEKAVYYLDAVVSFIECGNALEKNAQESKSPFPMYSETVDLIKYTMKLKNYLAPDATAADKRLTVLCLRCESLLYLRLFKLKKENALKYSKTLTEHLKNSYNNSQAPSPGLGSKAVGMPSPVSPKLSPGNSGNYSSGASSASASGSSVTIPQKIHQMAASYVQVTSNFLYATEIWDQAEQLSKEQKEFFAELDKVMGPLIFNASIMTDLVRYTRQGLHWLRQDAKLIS
UniProt Q562R1, sequence (Q562R1 whole entry, looked up): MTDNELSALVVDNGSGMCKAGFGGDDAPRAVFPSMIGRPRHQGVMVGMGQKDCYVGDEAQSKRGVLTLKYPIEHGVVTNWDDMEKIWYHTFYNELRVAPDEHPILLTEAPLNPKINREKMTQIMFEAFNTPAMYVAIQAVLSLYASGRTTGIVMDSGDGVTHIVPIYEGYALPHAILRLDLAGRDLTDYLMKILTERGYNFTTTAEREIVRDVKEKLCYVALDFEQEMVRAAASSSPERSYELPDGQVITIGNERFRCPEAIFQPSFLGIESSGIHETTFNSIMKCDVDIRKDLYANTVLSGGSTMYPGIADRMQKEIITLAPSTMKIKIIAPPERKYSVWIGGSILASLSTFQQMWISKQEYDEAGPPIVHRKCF
UniProt Q16186, sequence (Q16186 whole entry, looked up): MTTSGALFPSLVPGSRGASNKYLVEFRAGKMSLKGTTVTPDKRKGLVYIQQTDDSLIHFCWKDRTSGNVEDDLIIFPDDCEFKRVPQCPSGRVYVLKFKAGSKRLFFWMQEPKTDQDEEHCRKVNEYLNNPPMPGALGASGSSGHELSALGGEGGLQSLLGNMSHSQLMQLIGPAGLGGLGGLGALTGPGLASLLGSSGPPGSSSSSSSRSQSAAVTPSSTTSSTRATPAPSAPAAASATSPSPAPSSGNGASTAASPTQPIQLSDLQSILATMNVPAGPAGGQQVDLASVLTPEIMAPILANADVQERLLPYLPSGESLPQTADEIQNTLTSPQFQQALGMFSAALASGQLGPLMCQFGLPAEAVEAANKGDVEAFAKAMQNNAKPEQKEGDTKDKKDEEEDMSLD

Target | log2 fold change (alvocidib) | log2 fold change (Tubastatin A) | log2 fold change [1] | log2 fold change (defactinib) | log2 fold change [2] | log2 fold change (encorafenib) | log2 fold change [3] | log2 fold change (alisertib) | log2 fold change [4] | log2 fold change (gefitinib) | log2 fold change (lapatinib) | log2 fold change (pictilisib) | log2 fold change (crizotinib) | log2 fold change [5] | log2 fold change (duvelisib) | log2 fold change (gandotinib) | log2 fold change (tozasertib) | log2 fold change (doramapimod) | log2 fold change (bafetinib) | log2 fold change [6]
ASB6 (UniProt Q9NWX5) | 0.097 | 0.014 | -0.006 | 0.019 | 0.099 | -0.1 | 0.174 | -0.001 | 0.073 | -0.046 | -0.04 | -0.029 | 0.01 | 0.093 | 0.008 | -0.065 | -0.159 | 0.004 | -0.055 | -0.028
ADRM1 (UniProt Q16186) | 0.009 | -0.064 | -0.027 | 0.003 | 0.011 | -0.033 | 0.118 | 0.032 | -0.001 | -0.009 | -0.009 | -0.012 | -0.05 | 0.019 | 0.03 | -0.014 | -0.019 | 0.042 | 0.006 | 0.02
ANXA1 (UniProt P04083) | -0.025 | -0.005 | -0.021 | -0.007 | -0.055 | -0.021 | 0.028 | 0.001 | 0.008 | -0.012 | 0.005 | 0.013 | 0.018 | -0.013 | 0.016 | -0.005 | 0.012 | 0.008 | 0.038 | 0.028
AGL (UniProt P35573) | 0.046 | -0.099 | 0.014 | 0.024 | -0.002 | 0.008 | 0.178 | -0.004 | -0.012 | -0.007 | -0.004 | 0 | -0.019 | 0.115 | -0.013 | -0.094 | 0.014 | 0.029 | -0.037 | -0.059
AKR1C3 (UniProt P42330) | 0.026 | 0.073 | -0.052 | 0.017 | -0.211 | -0.026 | 0.022 | 0.056 | 0.028 | -0.003 | -0.03 | -0.024 | -0.039 | -0.014 | -0.036 | 0.052 | -0.003 | 0.022 | 0.022 | -0.026
ALDH6A1 (UniProt Q02252) | -0.044 | 0.43 (active) | 0.106 | 0.018 | 0.091 | -0.015 | 0.103 | 0.086 | 0.061 | 0.098 | -0.04 | -0.028 | -0.023 | -0.032 | 0.073 | -0.033 | 0.021 | -0.017 | 0.122 | -0.001
ARL8A (UniProt Q96BM9) | 0.082 | 0.043 | 0.06 | 0.019 | 0.204 | -0.048 | -0.03 | -0.186 | 0.027 | 0.013 | -0.11 | 0.038 | 0.091 | 0.426 (active) | -0.078 | 0 | -0.063 | -0.005 | -0.016 | -0.088
ABHD17B (UniProt Q5VST6) | 0 | -0.016 | -0.003 | 0.064 | -0.099 | 0.059 | -0.642 (active) | 0.06 | -0.011 | 0.043 | 0.075 | -0.076 | -0.051 | 0.01 | 0.026 | -0.012 | -0.513 (active) | -0.026 | 0.01 | 0.183
AFF4 (UniProt Q9UHB7) | -0.235 | -0.086 | -0.046 | 0.077 | 0.018 | 0.011 | -0.027 | -0.022 | 0.015 | 0.013 | 0.003 | -0.007 | -0.033 | 0.011 | 0.059 | 0.066 | 0 | 0 | 0.05 | 0.001
AIFM2 (UniProt Q9BRQ8) | -0.032 | 0.044 | 0.114 | 0.045 | 0.099 | 0.024 | 0.107 | -0.032 | -0.034 | 0.038 | 0.132 | -0.024 | 0.06 | -0.143 | 0.004 | 0.507 (active) | -0.014 | 0.307 | 0.086 | 0.089
ANXA5 (UniProt P08758) | 0.04 | 0 | -0.023 | -0.002 | -0.067 | -0.016 | 0.049 | 0.052 | -0.009 | 0.049 | 0.005 | -0.009 | 0.046 | 0.059 | -0.028 | -0.119 | 0.019 | 0.015 | -0.018 | -0.065
ACTBL2 (UniProt Q562R1) | -0.083 | -0.111 | -0.01 | 0.093 | -0.008 | -0.226 | 0.005 | -0.273 | 0.009 | -0.223 | 0.163 | 0.102 | 0.091 | 0.408 | -0.035 | -0.166 | -0.201 | -0.15 | 0.37 | -0.547 (active)
ASCC2 (UniProt Q9H1I8) | -0.009 | -0.105 | 0.002 | 0 | -0.003 | 0.007 | 0.037 | -0.014 | 0.016 | -0.057 | -0.012 | 0.049 | -0.044 | 0.048 | 0.04 | -0.026 | 0.023 | -0.007 | -0.205 | -0.002
ACADM isoform 2 (UniProt P11310) | -0.022 | -0.012 | 0.046 | -0.01 | 0.386 (active) | -0.032 | 0.13 | 0.062 | 0.09 | -0.024 | -0.007 | -0.009 | -0.042 | -0.007 | -0.007 | 0.029 | 0.029 | -0.03 | 0.024 | -0.01
ABCD3 (UniProt P28288) | -0.064 | 0.1 | -0.114 | -0.019 | -0.048 | 0.028 | 0.444 (active) | 0.044 | -0.013 | 0.145 | 0.179 | -0.019 | -0.063 | 0.014 | 0.019 | 0.079 | 0.098 | -0.002 | 0.027 | -0.006
ACYP1 (UniProt P07311) | 0.084 | 0.008 | -0.002 | 0.014 | -0.018 | -0.018 | -0.016 | 0.012 | -0.008 | 0.026 | -0.001 | -0.044 | 0.024 | 0.236 (active) | 0.005 | -0.051 | 0.016 | 0.009 | 0.005 | -0.091
